# HTT aggregate – mutant huntingtin aggregation inhibition; PC12 HttQ103-GFP aggregates, Acumen cytometry, 40 h; Potency, µM (highest dose often 46.1 µM), for inactives: at the highest dose activity change, negative = inhibition, actives largely listed as inhibitors; 220,000 compounds, 1.1% hits; active = well fitted curve in the direction sought with a large enough effect; inconclusive = small, poorly fitted or top-dose-only effect, or another doubt; inactive = no such curve, though single readings can be large; an effect the other way counts as inactive or inconclusive; also: potency is read from the fitted curve at half-maximal effect; % is scaled to controls: 0 for no effect and ±100 for the full control effect; nearly all actives have a fitted effect of over 60% in size
#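 Ecdysone-promoter PC12 model expressing HTT exon 1 Q103 fused to GFP, induced by tebufenozide at 100 nM final. Compounds titrated; aggregates sized 1–25 µm scored on a 488 nm laser cytometer.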
# CBFb RUNX1 block – CBF-beta/RUNX1 interaction disruption | Q01196+Q13951 | AlphaScreen CBFb-His/RUNX1-biotin binding, biochemical | Potency, µM (titrated, usually from 59.8 µM), for the others: top-dose activity, negative = inhibition, most hits filed as inhibitors | 230,000 tested, under 10 active; active = well fitted curve in the direction sought with a large enough effect; inconclusive = small, poorly fitted or top-dose-only effect, or another doubt; inactive = no such curve, though single readings can be large; an effect the other way counts as inactive or inconclusive; also: % of control where 0% means no effect
#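 Read-out: AlphaScreen. Format: His-CBF-beta with biotinylated RUNX1 (30 nM each) preincubated 20 min, compound 15 min, Ni-chelate plus streptavidin beads 90 min; room temperature throughout.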
# ALDH1A1 block – ALDH1A1 (human) enzyme inhibition; P00352; Purified ALDH1A1, NADH fluorescence, propionaldehyde substrate; Potency, µM (highest dose often 75.3 µM), inactives show at the top dose activity, negative = inhibition, most hits filed as inhibitors; 220,000 compounds, 7.3% hits; AID 1030;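 also: potency is read from the fitted curve at half-maximal effect; plate controls were no enzyme wells and a reference inhibitor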
# Target sequence (P00352 whole entry, looked up): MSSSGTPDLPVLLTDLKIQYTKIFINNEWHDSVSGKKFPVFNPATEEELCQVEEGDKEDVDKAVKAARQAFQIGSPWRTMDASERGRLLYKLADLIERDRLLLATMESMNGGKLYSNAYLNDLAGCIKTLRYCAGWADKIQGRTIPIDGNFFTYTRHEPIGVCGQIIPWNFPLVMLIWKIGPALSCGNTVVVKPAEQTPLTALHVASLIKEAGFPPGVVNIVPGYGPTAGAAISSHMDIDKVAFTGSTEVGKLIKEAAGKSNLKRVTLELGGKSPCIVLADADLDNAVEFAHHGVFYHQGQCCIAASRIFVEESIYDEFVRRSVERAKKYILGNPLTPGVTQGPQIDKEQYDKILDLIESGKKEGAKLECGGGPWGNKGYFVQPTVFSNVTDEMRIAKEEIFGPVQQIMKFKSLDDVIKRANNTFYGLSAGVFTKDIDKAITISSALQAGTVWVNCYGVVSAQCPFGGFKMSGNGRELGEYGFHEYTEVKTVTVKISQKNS
# HTT cytoprotect – cytoprotection in Huntington HTT-Q103 PC12 cell model | PC12 HTT-Q103 induced, cytoprotection, ATP luminescence, 40 h | Potency, µM (doses to about 56.4 µM), for inactives: cytoprotection (ATP increase), usual class: activators | 230,000 compounds, 0.14% hits; active = well fitted curve in the direction sought with a large enough effect; inconclusive = small, poorly fitted or top-dose-only effect, or another doubt; inactive = no such curve, though single readings can be large; an effect the other way counts as inactive or inconclusive; also: potency is read from the fitted curve at half-maximal effect; % of control where 0% means no effect; nearly all actives have a fitted effect of over 45% in size
#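 Quantitative HTS on tebufenozide-induced (100 nM) PC12 cells expressing HTTQ103 exon 1–GFP; compounds tested as a concentration series; survival measured via cellular ATP.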
# HPGD block – HPGD (human) dehydrogenase inhibition; P15428; purified HPGD, NADH fluorescence kinetic, PGE2 substrate; Potency, µM, for inactives: at the top dose activity change, negative = inhibition, hits mostly inhibitors; 150,000 compounds, 4.3% hits; AID 894; also: potency is read from the fitted curve at half-maximal effect; % is scaled to controls: 0 for no effect and ±100 for the full control effect
# Target sequence (P15428 whole entry, looked up): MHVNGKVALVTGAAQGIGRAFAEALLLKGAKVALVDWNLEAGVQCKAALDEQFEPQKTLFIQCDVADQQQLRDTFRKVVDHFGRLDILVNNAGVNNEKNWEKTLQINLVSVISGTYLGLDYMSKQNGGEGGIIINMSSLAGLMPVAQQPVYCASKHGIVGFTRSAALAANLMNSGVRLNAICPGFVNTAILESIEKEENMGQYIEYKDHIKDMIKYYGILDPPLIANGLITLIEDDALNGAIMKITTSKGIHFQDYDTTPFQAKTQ
#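 NADH formation kinetics: reaction with 30 uM PGE2 and 1 mM NAD+ (final), 20 nM enzyme, Tris-HCl pH 8 with Tween 20, after 15 min compound preincubation at room temperature. Fluorescence change, last versus first of five reads.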
# KDM4E inh – inhibitors of human JMJD2E histone demethylase; 230,000 compounds, 1.6% hits; Potency, µM (titrated, usually from 57.1 µM), for inactives: at the top dose activity change, negative = inhibition, actives largely listed as inhibitors; JMJD2E catalytic domain, FDH-coupled NADH fluorescence (FDH is formaldehyde dehydrogenase);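 also: potency is read from the fitted curve at half-maximal effect; 0% = wells with enzyme and -100% = buffer wells without enzyme; nearly all actives have a fitted effect of over 50% in size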
# * marks the source's active call; other numbers are inactive results; u = inconclusive; x = not tested or not shown; [ ] = another dose, or the depositor's remark. An excerpt weighted towards active compounds, which were near 9.8% of everything screened. Unless noted, calls follow the shape of the dose curve; as a rule, active = well fitted inhibition curve with a large enough effect (not every such curve was filed as active); inconclusive = small, poorly fitted or top-dose-only effect, or another doubt; inactive = no such curve, though single readings can be large or run the other way.
SMILES,HTT aggregate,CBFb RUNX1 block,ALDH1A1 block,HTT cytoprotect,HPGD block,KDM4E inh
CN(C)c1ccc(/C=C/C(O)=C2/C(=O)N(C)C3(C)CC2c2ccccc2O3)cc1 (configuration not stated),31%,29%,20µM*,-3%[10 µM],-18%,u
O=C(NCC(=O)N(c1cccnc1)C(C(=O)NC1CCCC1)c1cccs1)c1cccs1 (configuration not stated),5%[9.22 µM],2%,2%,14%[10 µM],x,4%
COc1ccc(NS(=O)(=O)c2cccc(Cl)c2)cc1S(=O)(=O)N1CCCCC1,-14%,-6%,16µM*,-23%[0.074 µM],-9%,10%
O=S(=O)(Nc1ccc(Cc2ccncc2)cc1)c1cccs1,-32%,2%,10%,-18%,28µM*,1%
O=C(O)[C@@H]1[C@@H]2C[C@H]3c4[nH]c5ccccc5c4CCN3C[C@@H]2CC[C@@H]1O,0%[20.6 µM],-15%[21.7 µM],-3%[20.9 µM],u,-26%,u
CC(C)(CO)CNC(=O)c1ccc(OC2CCN(C(=O)C3CC3)CC2)cc1,0%[9.22 µM],4%,-1%,7%[10 µM],x,7%
CC1=NN(c2ccc(Cl)cc2)C(=O)C1C(c1ccccc1O)c1c(C)[nH]n(-c2ccc(Cl)cc2)c1=O (configuration not stated),u,-5%,7.5µM*,5%[10 µM],7.9µM*,u
Cc1nnc(SCC(=O)N2CCCC2)n(N)c1=O,21%,1%,2%,14%,x,-7%
O=C(COC(=O)C(O)C(O)C(=O)OCC(=O)c1ccc(C(F)(F)F)cc1)c1ccc(C(F)(F)F)cc1 (configuration not stated),-11%[9.22 µM],5%,x,20%[10 µM],x,5%
Cc1cc(-c2n[nH]c(=S)n2/N=C/c2ccc(Cl)c([N+](=O)[O-])c2)n[nH]1,u,6%,14µM*,-87%[10 µM],7.9µM*,u
CC(C)C(=O)NC(=S)Nc1ccccc1C(F)(F)F,7%,1%,u,6%,x,0%
O=C(Nc1ccc(F)cc1F)N1CCN(CCc2ccccc2)CC1,8%[9.22 µM],5%,x,41%[10 µM],x,-5%
CO[C@@H]1COC(=O)[C@H]2CCCN2C(=O)[C@@H](C)COC(=O)C/C=C\[C@H]1C,x,9%[13.1 µM],2%[13.5 µM],2%[10 µM],x,x
S=c1[nH]cc(Cc2ccccc2)s1,14%,-2%,10µM*,x,20µM*,1%
O=C(Cn1cc(C(F)(F)F)cc(Cl)c1=O)Nc1ccc(N2CCOCC2)cc1,1%,-1%,2%,-11%,x,-11%
CCC(CC)NC(=O)CON=C1c2ccccc2-c2ccccc21,9%,3%,4%,-6%[10 µM],7.9µM*,u
CC(=O)c1cccc(S(=O)(=O)NC2CCCCCC2)c1,-21%,-4%,10µM*,3%[10 µM],-14%,-21%
COc1ccc(CN(C)CC(=O)Nc2ccccc2-c2ccccc2)c(OC)c1,20µM*,1%,2.8µM*,10%[10 µM],x,-24%
O=C(NNC(=S)NCc1ccccc1)c1ccc(Br)o1,-3%,5%,0%,30%[10 µM],x,0%
COc1ccc(-n2c(=S)[nH]c3cc(C(=O)Nc4ccccc4OC)ccc3c2=O)cc1,8%,1%,16µM*,-22%[10 µM],-13%,2%
C=CCN1CCc2c(cc(O)c(O)c2Br)[C@H](c2ccccc2)C1,x,x,x,-11%[1.9 µM],x,x
O=C1C2CC=C(Cl)CC2C(=O)N1CC1Cc2ccccc2CO1 (configuration not stated),11%,-6%,22µM*,-35%,22µM*,-16%
O=C(C1COc2ccccc2O1)N1CCN(c2ccc(F)cc2)CC1 (configuration not stated),10%[9.22 µM],-4%,1%,-4%,-3%,7%
COc1cccc(NC(=S)NN=C2CCCCCC2)c1,-5%,-19%,u,-60%,x,-7%
O=c1oc2c3c4c(cc2s1)CCCN4CCC3,-1%[9.22 µM],u,25µM*,9%,22µM*,u
SMILES,HTT aggregate,CBFb RUNX1 block,ALDH1A1 block,HTT cytoprotect,HPGD block,KDM4E inh
Cc1ccc(C)c(-n2nnnc2SCC(=O)Nc2cccc(-c3nnc4n3CCCCC4)c2)c1,u,1%,7.1µM*,-34%,-17%,5%
CCOC(=O)C1=C(C)NC(=O)NC1c1ccc(-c2ccc(Cl)cc2)o1 (configuration not stated),-13%[9.22 µM],-5%,6%,19%[10 µM],x,-11%
Cc1ccn2cc(CNC(=O)c3ccc(Br)o3)nc2c1,14%,-2%,1%,-7%,16µM*,u
Cc1ccc(NS(=O)(=O)c2cc(-c3n[nH]c(=O)c4ccccc34)ccc2C)cc1,u,u,u,x,20µM*,u
COc1ccc(CN(Cc2cc3cccc(C)c3n3nnnc23)C(=O)N2CCOCC2)cc1,-8%[9.22 µM],6%,u,-20%[10 µM],x,u
Cc1ccc(NC(=O)CCC(=O)c2ccc(F)cc2)cc1Cl,7%,3%,8%,-19%,1%,11%
CCOC(=O)c1c(/N=C/C2C(=O)CCCC2=O)sc2c1CCCC2,-1%,-16%,16µM*,-19%,x,6%
COc1cc(NC(=O)c2cnc(N)s2)cc(C(=O)Nc2cccc(C(F)(F)F)c2)c1,-7%[9.22 µM],5%,x,18%[10 µM],x,20µM*
Clc1ccc(-c2nnc(-c3ccccc3Cl)o2)cc1,-1%,0%,u,-7%,x,u
CCOC(=O)N1CCC(=NNc2ncc(C(F)(F)F)cc2Cl)CC1,-3%,-10%,u,-35%,x,-16%
Cc1ccc(Cl)cc1NC1=C/C(=N\S(=O)(=O)c2cccs2)c2ccccc2C1=O,1.6µM*,x,u,-96%[10 µM],-16%,u
O=C(CCCc1ccccc1)NCCC1=CCCCC1,-6%[9.22 µM],1%,u,-38%,x,0%
CCOc1ccc(NCC(=O)Nc2ccc(C)cc2C)cc1,4%,-4%,1.8µM*,2%,-3%,-6%
Cc1ccc(CNc2oc(-c3ccco3)nc2S(=O)(=O)c2ccccc2)cc1,-17%,-11%,28µM*,7%[1.9 µM],-25%,u
O=C(CSc1ccc(-c2ccco2)nn1)NCCc1ccccc1,-4%,u,7.1µM*,-12%,x,u
COC(=O)N=Nc1c(O)n(Cc2ccccc2)c2ccccc12,-2%[9.22 µM],2%,x,-20%[10 µM],x,6%
CCN(CC)S(=O)(=O)c1ccc(N=Nc2c(C)[nH]n(C(N)=S)c2=O)cc1,17%,14%,7.9µM*,-2%[1.9 µM],35µM*,-3%
Cc1ccc(-n2cnc(N)c2C(=O)c2cccc([N+](=O)[O-])c2)cc1,-9%[9.22 µM],-1%,x,-20%[10 µM],x,9%
CCc1ccc(S(=O)(=O)/N=C2\C=CC(=O)c3ccccc32)cc1,u,u,u,-15%,x,-22%
CC1CCN(C(=O)CSc2nc3ccccc3s2)CC1,0%,-2%,u,-5%,14µM*,2%
O=C(c1cc(-c2cccs2)on1)N1CCc2ccccc2C1,9%,10%,-4%,26%[10 µM],13µM*,-4%
COc1cccc(C(=O)Nc2ccc(S(=O)(=O)Nc3nccc(C)n3)cc2)c1,11%,3%,-11%,20%[10 µM],28µM*,-3%
N#CCCN(C1CCCCC1)S(=O)(=O)CCOc1ccccc1,-4%,8%,8.9µM*,1%[10 µM],-4%,3%

# Compound activity as filed in PubChem.
